LmPK inh: LmPK (Leishmania mexicana) enzyme inhibition. Q27686. purified LmPK, Kinase-Glo ATP luminescence, 1 h. 290,000 compounds, 0.37% hits. AID 1721. Potency, µM (series often up to 57.5 µM), actives largely listed as inhibitors
Target sequence (Q27686 whole entry, looked up): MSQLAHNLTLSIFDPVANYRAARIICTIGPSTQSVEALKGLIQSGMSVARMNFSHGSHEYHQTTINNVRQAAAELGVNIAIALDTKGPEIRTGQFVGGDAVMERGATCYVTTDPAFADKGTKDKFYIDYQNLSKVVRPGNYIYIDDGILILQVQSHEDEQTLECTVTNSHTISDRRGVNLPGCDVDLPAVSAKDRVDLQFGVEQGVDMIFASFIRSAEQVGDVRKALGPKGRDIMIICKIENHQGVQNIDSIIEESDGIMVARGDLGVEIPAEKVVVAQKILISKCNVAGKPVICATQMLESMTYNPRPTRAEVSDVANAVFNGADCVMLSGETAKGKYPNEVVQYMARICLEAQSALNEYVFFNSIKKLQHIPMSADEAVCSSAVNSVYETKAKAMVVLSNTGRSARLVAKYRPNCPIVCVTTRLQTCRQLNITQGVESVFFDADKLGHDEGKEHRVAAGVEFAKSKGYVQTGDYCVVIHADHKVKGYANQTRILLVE
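Purified LmPK (0.1 nM) with 0.5 mM PEP and 0.1 mM ADP in imidazole buffer pH 7.2 with MgCl2/KCl, 1 h at room temperature. ATP formed was read by luciferase luminescence and normalized to no-enzyme and uninhibited controls.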
CHX counter: counter-screen hit for Shiga toxin inhibitors, cycloheximide; max response, %; cell reporter, cycloheximide protein synthesis inhibition counterscreen; 300,000 compounds, 12% hits; in the data active = max response mostly above about 13%, no sharp cut-off; inactive = mostly below about 14%; also: read at 38.3 µM for the half of the compounds with a filed dose
SARS PLP yeast: inhibitors of SARS-CoV papain-like protease in yeast. Potency, µM (top dose mostly 32.9 µM), most hits filed as activators. S. cerevisiae expressing SARS-CoV PLpro, growth rescue. 330,000 compounds, 0.19% hits. AID 485353; calls by dose curve; also: nearly all actives have a fitted effect of over 55% in size
Shiga inhibitor: blocks Shiga toxin action in Vero cells; Vero cells, Shiga toxin protein synthesis inhibition reporter; inhibition, % at 38.7 µM; 290,000 compounds, 9.2% hits; AID 2315; in the data active = inhibition mostly above about 28%, no sharp cut-off; inactive = mostly below about 43%
TbPYK inhibitor: inhibitors of Trypanosoma brucei pyruvate kinase; Potency, µM (series often up to 76.8 µM), actives largely listed as inhibitors; 410,000 compounds, 0.12% hits; TbPYK enzyme, Kinase-Glo Plus ATP luminescence, 45 min; Q57TT1; also: nearly all actives have a fitted effect of over 50% in size
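ADP (130 uM final) triggers the TbPYK reaction after compound addition; incubation is 45 min at room temperature. Kinase-Glo Plus is then added and luminescence imaged. Normalized data are fitted to concentration-effect curves.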
NS1 inh: inhibitors of influenza NS1 protein function; Potency, µM (doses to about 46.1 µM); 270,000 compounds, 0.4% hits; calls by dose curve; also: actives are rising curves; nearly all actives have a fitted effect of over 50% in size
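S. cerevisiae expressing influenza A NS1, grown in glucose, washed, then diluted 1:100 into pH 6.0 -URA galactose medium with 23 nl compound. Growth recovery read as OD600; NS1-free strain serves as control.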
Of the large screens only hits and unclear results are named; the others gave an inactive call; ! = not confirmed by another sample. Many of the other results were omitted from the sample, so hits are more common in it than they were. Unless noted, calls follow the shape of the dose curve; as a rule, active = well fitted curve in the direction sought with a large enough effect; inconclusive = small, poorly fitted or top-dose-only effect, or another doubt; inactive = no such curve, though single readings can be large; an effect the other way counts as inactive or inconclusive.

COc1ccc(Cl)cc1NC(=O)C/C(C)=N/NC(=O)c1ccc(O)cc1	CHX counter 31, Shiga inhibitor 68
Cc1nn(-c2ccccc2)c(C)c1/C=N/NC(=O)c1ccc(F)cc1	none (no result: LmPK inh, CHX counter, SARS PLP yeast, Shiga inhibitor, NS1 inh)
COc1cccc(C2Oc3ccccc3C3CC(c4cccs4)=NN32)c1 (centres undefined)	CHX counter 50.5, Shiga inhibitor 79.4
O=C(CSc1ccccn1)N/N=C/c1c[nH]c2ccccc12	CHX counter 14 (no result: NS1 inh)
COc1ccc(-n2c(O)c(C=Nc3c(C)n(C)n(-c4ccccc4)c3=O)c(=O)[nH]c2=O)cc1	none
Cc1ccc(C2=C/C(=C/c3cccs3)C(=O)O2)cc1	CHX counter 21.8
Cn1c(=O)c2cc(S(=O)(=O)NC(Cc3ccccc3)C(=O)Nc3ccc(F)cc3)ccc2n(C)c1=O (centres undefined)	none (no result: LmPK inh, CHX counter, SARS PLP yeast, Shiga inhibitor, NS1 inh)
COc1ccc(N2CCN(C(=O)COC(=O)COc3cccc(C(F)(F)F)c3)CC2)cc1	none (no result: LmPK inh, CHX counter, Shiga inhibitor, NS1 inh)
CC(C)(C)NC(=O)/C=C/c1cccs1	CHX counter 17 (no result: NS1 inh)
CC(=O)Nc1ccc(NC(=O)/C=C/c2ccc(Cl)cc2)cc1	CHX counter 29.9, Shiga inhibitor 25.6 (no result: NS1 inh)
O=C(NNC(=O)c1ccccc1Cl)c1cc2cc(OC(F)(F)F)ccc2[nH]1	none
COc1ccc(S(=O)(=O)N2CCOCC2)cc1NC(=O)CNC(=O)c1cccs1	none (no result: LmPK inh, CHX counter, Shiga inhibitor, NS1 inh)
O=C(Nc1cccc(-c2nc3ncccc3o2)c1)c1cc2ccccc2o1	CHX counter 22, Shiga inhibitor 85
CCCCC(=O)Nc1nnc(C)s1	none
Cc1ccc(OCCOc2cccc(Br)c2)c([N+](=O)[O-])n1	CHX counter 40, Shiga inhibitor 96
Cc1nc2sc(-c3ccccc3)nn2c(=O)c1Br	LmPK inh inconclusive, CHX counter 56, Shiga inhibitor 94
COc1ccc(NC(=O)CSc2nnc(Cc3cccn3C)n2-c2ccc(F)cc2)cc1	none
CCCOC(=O)c1cc(NC(=O)/C=C/c2ccccc2)ccc1O	CHX counter 17, Shiga inhibitor 74 (no result: TbPYK inhibitor)
CCc1nc(SCC(=O)Nc2ccc(NC(C)=O)cc2)n[nH]1	none (no result: LmPK inh, CHX counter, SARS PLP yeast, Shiga inhibitor, NS1 inh)
C/C(=N\NC(=O)COc1ccc(C)cc1C(C)C)c1ccc(-n2ccnc2)cc1	CHX counter 17
Cc1ccc2c(c1)CC(C)N2S(=O)(=O)c1nnc(NC(=O)c2ccccc2F)s1 (centres undefined)	none (no result: LmPK inh, CHX counter, SARS PLP yeast, Shiga inhibitor, NS1 inh)
CCOc1ccc(CCNC(=O)c2cccc(S(=O)(=O)N3CCCCC3)c2)cc1OCC	none (no result: LmPK inh, CHX counter, Shiga inhibitor, NS1 inh)
COc1ccc(C(=O)/C=C/Nc2ccc(C)cn2)cc1OC	CHX counter 38.0, SARS PLP yeast inconclusive, Shiga inhibitor 75.4
CCN1CCN(c2ccc(NC(=O)COc3ccccc3Cl)cc2)CC1	none
c1ccc(-c2nn[nH]n2)cc1	none
CCOC(=O)c1cnc2sc3c(n2c1=O)CCCC3	CHX counter 43, Shiga inhibitor 92
COCCCNC(=S)NCCc1ccc(F)cc1	Shiga inhibitor 45 (no result: NS1 inh)
CN(C)c1ccc(/C=N/Nc2cccc(C(=O)O)c2)cc1	CHX counter 68, Shiga inhibitor 198
Cc1ccc(NC(=O)Cc2ccc(Cl)cc2)nc1	none (no result: LmPK inh, CHX counter, SARS PLP yeast, Shiga inhibitor, NS1 inh)
Cc1ccc(Nc2cc(-n3cccn3)ncn2)c(C)c1	CHX counter 28
Cc1nnc(SCC(=O)NNC(=O)c2ccc(F)cc2)n1Cc1ccccc1	none (no result: LmPK inh, CHX counter, Shiga inhibitor, NS1 inh)
O=S(=O)(c1ccccc1)c1nc(-c2ccco2)oc1Nc1ccccc1	CHX counter 24.9, Shiga inhibitor 90.2
CC(OC(=O)c1cc2c(s1)CCCCC2)C(=O)NC(N)=O (centres undefined)	CHX counter 23
COc1ccc(C2CC(c3ccccc3OC(C)=O)=NN2C(C)=O)cc1 (centres undefined)	CHX counter 30, Shiga inhibitor 49
Cn1c(=O)[nH]c(=O)c2c1nc(N1CCCCC1)n2CCSc1nc2ccccc2o1	none
Cc1ccc(NC(=O)c2cc(-c3cccs3)on2)cc1	CHX counter 38, Shiga inhibitor 131
CSc1ncnc2c1ncn2CCCN1CCN(c2ccccn2)CC1	none (no result: LmPK inh, CHX counter, SARS PLP yeast, Shiga inhibitor, NS1 inh)
Cc1nc2oc3ccccc3c(=O)c2cc1C(=O)O	none
CCCNC(=O)c1c(CSc2ccc(Cl)cc2)noc1C(=O)NCc1ccccc1	none (no result: LmPK inh, CHX counter, SARS PLP yeast, Shiga inhibitor, NS1 inh)

High-throughput results (PubChem)
